# Compounds with a hit are over-represented: about 2.4% of the library has one in this group of screens.
# D2 ag-1 – D2 dopamine receptor (human) agonism; P14416; AID 485358; HEK293 T-REx D2 cells, calcium flux agonist mode; activation, % at 2 µM; 340,000 compounds, 0.53% hits;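 active means activation over 3 SD above normal in the single-dose calcium agonist read, cut at about 30% in these data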; further: 0% is about no effect
# Target sequence (P14416 whole entry, looked up): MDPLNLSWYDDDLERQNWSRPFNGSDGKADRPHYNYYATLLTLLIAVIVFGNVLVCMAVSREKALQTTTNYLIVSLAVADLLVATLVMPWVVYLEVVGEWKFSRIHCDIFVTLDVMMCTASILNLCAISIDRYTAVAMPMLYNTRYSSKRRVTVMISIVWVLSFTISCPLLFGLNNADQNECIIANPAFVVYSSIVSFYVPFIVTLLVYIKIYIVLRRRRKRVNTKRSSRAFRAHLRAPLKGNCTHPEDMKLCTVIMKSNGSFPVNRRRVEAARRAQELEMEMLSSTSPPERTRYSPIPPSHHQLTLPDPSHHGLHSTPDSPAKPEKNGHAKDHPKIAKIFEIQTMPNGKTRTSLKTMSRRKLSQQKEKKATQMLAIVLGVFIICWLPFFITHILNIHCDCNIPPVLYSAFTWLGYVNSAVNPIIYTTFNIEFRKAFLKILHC
#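 Tetracycline-induced HEK293 T-REx cells with force-coupled D2 receptor, plated overnight at 30 C, loaded with no-wash calcium dye. After a 10 s baseline, compound was pin-added and calcium flux read kinetically for 180 s; calcium rises flagged agonists.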
# D2 antagonist – antagonists of human D2 dopamine receptor | HEK293 TREx D2 cells, calcium flux, dopamine EC80 | inhibition, % at 10 µM | 340,000 compounds, 2% hits; in the data active means inhibition above about 30%; inactive means below that, where a call was filed; further: 0% is about no effect
#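 Compounds are added to dye-loaded, induced HEK293 T-REx cells coupled to calcium release via D2; after a 3 min kinetic read an EC80 dopamine stimulus is given and fluorescence is recorded for 3 more min.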
# D2 PAM-1 – D2 dopamine receptor (human) potentiation. P14416. HEK293 T-REx D2, calcium flux, EC20 dopamine potentiation. AID 485347. potentiation, % at 10 µM. 340,000 compounds, 0.34% hits;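 active means potentiation over 3 SD above the plate norm, cut at about 30% in these data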; further: 0% is about no effect
#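 Tetracycline-induced Hek293 Trex D2 cells, force-coupled to calcium, loaded with no-wash calcium dye. Compound added with 180 s kinetic read for agonism, then EC20 dopamine and a further 180 s read for potentiation.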
# D2 ag-2 – human D2 receptor agonism in beta-arrestin assay | activation, % (concentration not given with the values) | DiscoveRx PathHunter D2 beta-arrestin, luminescence, 90 min; 100% = 57 uM dopamine signal | 360,000 compounds, 0.084% hits | AID 624465; in the data active means activation above about 40%; inconclusive means between about 15% and that limit
#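 Agonist mode: compounds alone added to overnight-plated D2 PathHunter cells for 90 min at 37 C, with 57 uM final dopamine (EC100) defining full response. Beta-arrestin recruitment detected by chemiluminescent reagent, read after 1 h at ambient temperature.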
# D2 PAM-2 – potentiates the human D2 dopamine receptor allosterically. P14416. DiscoveRx D2 beta-arrestin cells, luminescence, 90 min; 100% = 57 uM dopamine signal. potentiation, % (no concentration beside the values). 360,000 compounds, 0.23% hits. AID 624464; in the data active means potentiation above about 50%; inconclusive means mostly about 30% to 49%
#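 D2 cells co-treated with compound plus 50 nM dopamine (EC20) for 90 min at 37 deg C to detect potentiation. Beta-arrestin recruitment was read as enzyme-fragment luminescence after 1 h at ambient temperature. Full response was set by 57 uM dopamine.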
# D3 arrestin ag – activates human D3 dopamine receptor beta-arrestin recruitment. shares compounds with D2 ag-1. DiscoveRx D3 beta-arrestin cells, luminescence, 90 min. Potency, µM (top dose mostly 76.9 µM), for the others: top-dose activation, most hits filed as activators. 2,300 compounds, 4% hits. AID 720506;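 further: potency means the concentration at half of the fitted maximal effect; 100% = dopamine control response; nearly all actives have a fitted effect of over 70% in size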
# D2 ag-3 – activates human D2 dopamine receptor in D3 counterscreen; 2,300 compounds, 5.9% hits; Potency, µM (highest dose often 76.9 µM), without a hit: top-dose activation, hits mostly activators; AID 720507; DiscoveRx PathHunter D2 beta-arrestin, luminescence, 90 min; response scale: percent relative to full dopamine signal; shares compounds with D2 ag-1; further: potency means the concentration at half of the fitted maximal effect; % of control where 0% means no effect; nearly all actives have a fitted effect of over 70% in size
# Numbers without * were called inactive; ? = inconclusive; · = no result shown. Unless noted, the call rests on the fitted dose curve; in most records, active means well fitted activation curve with a large enough effect; inconclusive means small, poorly fitted or top-dose-only effect; inactive means flat fitted curve, though single readings scatter.
SMILES,D2 ag-1,D2 antagonist,D2 PAM-1,D2 ag-2,D2 PAM-2,D3 arrestin ag,D2 ag-3
O=C([C@H]1O[C@@H](n2ccc(=O)[nH]c2=O)[C@H](O)[C@@H]1O)N1CCC(F)(F)CC1,·,·,·,-1.8,-7.3,·,·
OC[C@@H]1CN(Cc2ccc3c(c2)OCO3)C[C@H](n2cnc3c(N4CCN(c5ccccc5)CC4)ncnc32)O1,·,·,·,11.9,11.7,·,·
CCc1cccc(C)c1NC(=O)c1cc(S(=O)(=O)N(C)Cc2ccccc2)ccc1F,1.3,·,-10.2,·,·,·,·
O=C(CCc1nc2ccccc2c(=O)[nH]1)Nc1ccc(Cl)c(Cl)c1,70.4*,54.3*,-22.8,?,15.0,?,?
CN1CCN(C(c2ccccc2)c2ccc(Cl)cc2)CC1 (stereo not drawn),·,·,·,-4.4,-27.5,·,·
Cc1ccc(OCC(O)CN2CCN(CC(O)COc3ccc(C)cc3)CC2)cc1 (stereo not drawn),0.7,9.4,6.1,-1.0,-25.6,·,·
Cc1cc(C)c(C)c(OCC(O)CN2CCN(c3ccccn3)CC2)c1 (stereo not drawn),66.3*,91.6*,-29.3,48.0*,-2.8,3.98µM*,3.98µM*
Cc1cc(CN2CCN(CC(=O)Nc3cc(Cl)ccc3-n3cncn3)CC2)no1,41.3*,4.4,-21.8,1.7,7.4,-6.4%,0.3%
COc1cc2[nH]c(C(=O)N3CCN(C)CC3)cc2c(OC)c1OC,2.0,4.7,7.9,-2.9,-4.5,·,·
CCc1ccccc1NC(=O)C1CCCN1S(=O)(=O)c1ccc(-c2ccc(=O)[nH]n2)s1 (stereo not drawn),9.7,-14.9,5.1,7.3,-10.1,11.4%,2.2%
C[C@H](NC(=O)c1[nH]cnc1C(=O)N[C@H](C)c1ccccc1)c1ccccc1,-0.2,9.1,9.7,-1.2,-3.0,-8.5%,-4.9%
CC(C)Oc1ccc(CN2CCC2(C)C(=O)Nc2cnc3ccccc3c2)cc1 (stereo not drawn),·,·,·,8.1,-3.8,·,·
CCN(CC)C(=O)c1ncn2c1c(=O)[nH]c1ccccc12,·,·,·,-1.9,·,·,·
COc1cccc(-n2c(N)cc(=O)nc2SCC(=O)N2CCN(c3ccccc3)CC2)c1,20.9,9.3,-9.4,-2.0,-6.1,-4.9%,6.1%
Cc1ccc(/C=C/c2onc(C)c2S(=O)(=O)N2CCC(C(=O)N3CCOc4ccc(C)cc43)CC2)cc1,1.9,·,-0.8,·,·,·,·
CCOC(=O)c1ccc(N2CN(CCc3ccccc3)CNC2=S)cc1,6.8,-14.6,7.0,-2.1,-8.6,-5.3%,-4.1%
CCC(=O)c1ccc(OCC(O)CN2CCN(c3ccc(F)cc3)CC2)cc1 (stereo not drawn),7.3,30.6*,-5.7,0.4,-8.0,?,18.4%
COc1ccc(NC(=O)CN2CCN(c3ccccc3)CC2)cc1,54.1*,50.0*,-23.0,-1.0,-8.2,9.3%,13.8%
CCCCn1c(SCC(=O)Nc2cc(C)on2)nnc1-c1cccs1,0.5,6.4,5.9,-3.7,-13.6,·,·
CC(NC(=O)Cn1c(=O)oc2cc(S(=O)(=O)NCc3ccccc3)ccc21)c1ccccc1 (stereo not drawn),-0.6,·,0.9,·,·,·,·
CC#CCC(CC#CC)c1nc2ccccc2c(=O)n1N,-0.6,-15.2,-8.1,-4.6,-3.5,-10.6%,-4.5%
CCN(CC)S(=O)(=O)c1ccc(C)c(NC(=O)CSc2ncc(C(F)(F)F)cc2Cl)c1,-0.4,-2.7,-2.6,-6.2,-12.6,·,·
O=C(CN1CCCCC1)Nc1ccc(S(=O)(=O)N2CCCCCC2)cc1,-0.9,-9.8,-5.1,-2.5,-11.8,·,·
COc1ccc(/[N+]([O-])=C/c2ccco2)cc1,0.5,-7.6,-2.2,6.4,0.2,3.8%,9.7%
COc1cccc(OCC(O)CN2CCN(c3ccc(F)cc3)CC2)c1 (stereo not drawn),33.9*,80.4*,-20.1,1.4,-12.7,9.6%,3.0%
SMILES,D2 ag-1,D2 antagonist,D2 PAM-1,D2 ag-2,D2 PAM-2,D3 arrestin ag,D2 ag-3
CCN(CC(=O)NCc1ccc(F)cc1)C(=O)c1ccc(C)o1,0.5,-0.5,-6.0,3.4,0.9,·,·
Nc1nnc(SCC(=O)NNC(=O)c2ccc(F)cc2)s1,-0.1,-39.3,-6.9,-2.6,-13.9,·,·
COC(=O)c1sccc1NC(=S)N1CCCCC1,0.3,-1.7,22.2,-1.5,10.4,·,·
CCCN(CCC)CCNC(=O)CN1C(=O)COc2ccc(S(=O)(=O)N3CCOCC3)cc21,37.5*,14.6,-16.2,2.8,-9.9,-7.5%,8.3%
CCOC(=O)[C@H]1[C@H]2COc3cc(OC)ccc3[C@@H]2N2C(=O)CN(Cc3ccco3)C(=O)[C@@]12C,-0.1,-4.7,6.0,0.8,-2.1,-5.3%,-4.1%
CCN(CC)c1ccc2cc(C(N)=O)c(=N)oc2c1,44.3*,-10.4,1.6,-2.4,1.5,-6.2%,2.1%
O=C(CCCCCn1c(=O)[nH]c2ccsc2c1=O)N1CCCCC1,-0.9,8.5,6.3,-3.2,-6.9,·,·
O=C(NCC(c1ccc2c(c1)OCO2)N1CCN(c2ccccc2)CC1)C(=O)Nc1ccccc1 (stereo not drawn),·,·,-19.1,·,·,·,·
CN(C)c1ccc(CN(Cc2ccco2)C(=O)COc2ccc(F)cc2)cc1,-1.1,·,·,·,·,·,·
COCCCn1c(SCC(=O)NC2CCS(=O)(=O)C2)nnc1-c1ccc(Cl)cc1 (stereo not drawn),0.1,-5.7,3.8,-3.7,-0.9,-3.4%,-1.6%
CCOc1ccc(/C=N/NC(=O)c2cc(-c3ccccc3)nc3ccccc23)cc1O,·,·,·,-4.5,-9.5,1.2%,6.8%
O=C(NCc1ccccc1Cl)c1ccc2c(c1)nnn2C1CCCC1,-0.5,·,1.3,·,·,·,·
CCN1CCCC1CNC(=O)c1cc2ccc(OC)cc2[nH]1 (stereo not drawn),0.2,9.2,-0.5,-2.8,-25.5,·,·
COc1cccc(C(=O)NCCN2CCN(c3ccccc3)CC2)c1,·,·,·,·,·,?,18.9%
Cc1c(CCC(=O)NCCc2ccccc2)c(=O)oc2c(C)c(O)ccc12,-0.6,·,-15.2,·,·,·,·
CCc1ccc(/C=N/NC(=O)c2nnn(-c3nonc3N)c2C(C)C)cc1,25.8,18.0,9.6,1.1,-5.2,1.1%,0.7%
Cc1cccc(N(Cc2ccccc2)C(=O)C2CCN(C(=O)c3ccccc3C)CC2)c1,-0.1,-54.7,0.1,1.2,-9.7,-14.2%,2.6%
COc1ccc(C2CC(O)(c3ccccc3)Oc3cc(OC)cc(OC)c32)cc1 (stereo not drawn),-0.2,3.7,10.5,5.4,1.5,19.5%,4.3%
CN(Cc1ccccc1)C(=O)c1[nH]cnc1C(=O)NCCCCCNC(=O)OC(C)(C)C,-0.6,-8.3,7.2,-1.8,-18.5,-5.3%,3.7%

# Bioassay records: PubChem, National Center for Advancing Translational Sciences (NCATS)
